Experiment [1] can be described thus: cAMP Responsive Elements (CRE) small molecule antagonists, cell-based qHTS assay: qHTS cell viability counter screen (AID 2060913). Further: nearly all actives have a fitted effect of over 40% in size. The method, boiled down:
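Cytotoxicity read in the same wells as the CRE-bla HEK293T antagonist assay: after 3 h compound with 0.25 uM NKH477 final and 2 h beta-lactamase substrate, CellTiter-Glo luminescence measured.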
For orientation: Quantitative high-throughput screening tests each substance at several concentrations.

Experiment [2] can be described thus: cAMP Responsive Elements (CRE) small molecule agonists, cell-based qHTS assay: qHTS cell viability counter screen (AID 2060914). Further: nearly all actives have a fitted effect of over 50% in size. The method, boiled down: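 CRE-bla HEK293T cells in 10% dialyzed FBS medium were exposed to compounds for 3 h at 37C after 18 h plating. CellTiter-Glo was then added in the same wells, and luminescence was read after 30 min at room temperature.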

Values joined by “and” are separate entries in the source; they are usually repeats but may differ in a detail not shown here. Equal entries are not always repeated. Results filed as inconclusive are left out. Where a call stands in place of a potency, no number is given. Active and inactive are the calls of the source. The call rests on the fitted dose curve; in most records, active means well fitted cell-killing curve with a large enough effect in the repeat runs; inconclusive means weak or mixed curves, or effect the other way; inactive means flat fitted curve, though single readings scatter.
Potency means the concentration at half of the fitted maximal effect.

Regarding `OC[C@H](Cc1cccc(O)c1)[C@H](CO)Cc1cccc(O)c1`, the Potency result in experiment [1] and in experiment [2] was “inactive” in each case.

With `CC(=O)CC(=O)Nc1ccc2[nH]c(=O)[nH]c2c1`, the Potency result in experiment [1] and in experiment [2] was “inactive” in each case.

On to `OCc1cccnc1`, for which the Potency result in experiment [1] and in experiment [2] was “inactive” throughout.

Consider `CCc1ccc(C(c2ccc(CC)cc2)C(Cl)Cl)cc1`, for which the Potency result in experiment [1] and in experiment [2] was “inactive” in each case.

For `CN(C)C(=S)SC(=S)N(C)C`, the Potency in experiment [1] was 62.7 µM (active) and 3.2 µM (active). The Potency entry in experiment [2] was “inactive”.

For `CCCCCCCCCCCC(=O)OC`, the Potency entry in experiment [1] and in experiment [2] was “inactive” each time.

For `Cc1ccsc1/C=C/C1=NCCCN1C`, the Potency entry in experiment [1] and in experiment [2] was “inactive” in each case.

As to `OCCOCCOCCOCCOCCO`, the Potency result in experiment [1] and in experiment [2] was “inactive” each time.

On to `CC1(O)CSC(C)(O)CS1` (stereo not given), for which the Potency entry in experiment [1] and in experiment [2] was “inactive” each time.

As to `O=C(c1ccc(O)cc1O)c1ccc(O)cc1O`, the Potency result in experiment [1] and in experiment [2] was “inactive” each time.

Consider `N=C(N)c1ccc(OCCCOc2ccc(C(=N)N)cc2)cc1`, for which the Potency entry in experiment [1] and in experiment [2] was “inactive” each time.

Take `CC(=O)SCC(CC(=O)c1ccc(C)cc1)C(=O)O` (stereo not given): the Potency entry in experiment [1] and in experiment [2] was “inactive” throughout.

Turning to `Nc1c(Cl)cc(Cl)cc1[N+](=O)[O-]`, the Potency result in experiment [1] and in experiment [2] was “inactive” each time.

For `NS(=O)(=O)c1cc2c(cc1C(F)(F)F)NC(Cc1ccccc1)NS2(=O)=O` (stereo not given), the Potency entry in experiment [1] and in experiment [2] was “inactive” each time.

As to `O=C(NCC1CCCCN1)c1cc(OCC(F)(F)F)ccc1OCC(F)(F)F` (stereo not given), the Potency result in experiment [1] and in experiment [2] was “inactive” throughout.

As to `CCOC(=O)CC1(C)OCC(C)O1` (stereo not given), the Potency result in experiment [1] and in experiment [2] was “inactive” in each case.

Take `NCC1(Cc2noc(=O)[nH]2)CCCCC1`: the Potency entry in experiment [1] and in experiment [2] was “inactive” each time.

For the molecule `CCCCCCCCCOS(=O)(=O)O`, the Potency result in experiment [1] and in experiment [2] was “inactive” throughout.

`CC(C)=O`: the Potency entry in experiment [1] was “inactive”. Besides, the Potency in experiment [2] was 25 µM (active).

As for `Cc1c(C)n(Cc2ccccc2)c2ccc(C(=O)OCCN(C)C)cc12`, the Potency result in experiment [1] and in experiment [2] was “inactive” in each case.

As for `CCCCC/C=C\C/C=C\CCCCCCCC(=O)OC`, the Potency result in experiment [1] and in experiment [2] was “inactive” in each case.

Take `CC(=O)N(CC(O)CO)c1c(I)c(C(=O)NCCO)c(I)c(C(=O)NCC(O)CO)c1I` (stereo not given): the Potency result in experiment [1] and in experiment [2] was “inactive” each time.

Turning to `COCCOCCOCCOCCO`, the Potency result in experiment [1] and in experiment [2] was “inactive” in each case.

In the case of `CCC1CCC(CCC(=O)O)C1` (stereo not given), the Potency result in experiment [1] and in experiment [2] was “inactive” in each case.

As for `N#Cc1ccc(C/C(=N/NC(=O)Nc2ccc(OC(F)(F)F)cc2)c2cccc(C(F)(F)F)c2)cc1`, the Potency entry in experiment [1] and in experiment [2] was “inactive” throughout.

Consider `O=c1[nH]c(=O)n([C@H]2C[C@H](O)[C@@H](CO)O2)cc1C(F)(F)F`, for which the Potency result in experiment [1] and in experiment [2] was “inactive” each time.

`C=C(C)C(=O)OCC`: the Potency entry in experiment [1] and in experiment [2] was “inactive” throughout.

`Clc1ccc(Nc2nnc(Cc3ccncc3)c3ccccc23)cc1`: the Potency result in experiment [1] and in experiment [2] was “inactive” each time.

On to `CC(C)c1ccc(S(=O)(=O)O)cc1`, for which the Potency result in experiment [1] and in experiment [2] was “inactive” in each case.

Consider `CC(C)C(O)C(C)(C)CO` (stereo not given), for which the Potency entry in experiment [1] and in experiment [2] was “inactive” throughout.

Consider `CC1(C)[C@H]2CC[C@]1(C)C(=O)C2`, for which the Potency result in experiment [1] and in experiment [2] was “inactive” each time.

Regarding `O=C(c1ccc2c(c1)C(=O)OC2=O)c1ccc2c(c1)C(=O)OC2=O`, the Potency result in experiment [1] and in experiment [2] was “inactive” each time.

Turning to `CC(=O)C1CCCCC1=O` (stereo not given), the Potency entry in experiment [1] and in experiment [2] was “inactive” throughout.

Take `C/C=C/C=N/NC(=O)c1ccncc1`: the Potency entry in experiment [1] and in experiment [2] was “inactive” each time.

For `CCCCOC(=O)C(C)O` (stereo not given), the Potency result in experiment [1] and in experiment [2] was “inactive” in each case.

In the case of `CNC1CCCN(c2c(F)cc3c(=O)c(C(=O)O)cn(C4CC4)c3c2OC)C1` (stereo not given), the Potency entry in experiment [1] and in experiment [2] was “inactive” in each case.

Consider `CS(=O)(=O)c1ccc(Cl)cc1`, for which the Potency entry in experiment [1] and in experiment [2] was “inactive” each time.

Regarding `CCOc1ccc(NS(=O)(=O)c2ccc(N)cc2)nn1`, the Potency result in experiment [1] and in experiment [2] was “inactive” throughout.

`CCOC(=O)CCCCCCCCC(=O)OCC`: the Potency result in experiment [1] and in experiment [2] was “inactive” throughout.

For `Cc1ccc(N(CCO)CCO)cc1`, the Potency entry in experiment [1] and in experiment [2] was “inactive” throughout.

Take `COc1ccccc1N1CCN(CCCNc2cc(=O)n(C)c(=O)n2C)CC1`: the Potency result in experiment [1] and in experiment [2] was “inactive” each time.

Regarding `CCN1CCN(c2cc3c(cc2F)c(=O)c(C(=O)O)cn3C2CC2)CC1`, the Potency entry in experiment [1] and in experiment [2] was “inactive” each time.

Turning to `CCN(CC)CCOC(=O)C(c1ccccc1)C1CCCCC1` (stereo not given), the Potency entry in experiment [1] and in experiment [2] was “inactive” throughout.

Turning to `Cc1ccc(/C(=C\CN2CCCC2)c2ccccn2)cc1`, the Potency entry in experiment [1] and in experiment [2] was “inactive” each time.

With `Nc1c2c(nc3ccccc13)CCCC2O` (stereo not given), the Potency entry in experiment [1] and in experiment [2] was “inactive” throughout.

As to `CCCCCCn1c(=O)c2c(ncn2C)n(C)c1=O`, the Potency entry in experiment [1] and in experiment [2] was “inactive” each time.

Take `CC(=O)CC(C)(C)C1CCCCC1`: the Potency result in experiment [1] and in experiment [2] was “inactive” throughout.

Take `Cc1nc(C2CCCCC2)c(-c2ccc(S(N)(=O)=O)c(F)c2)o1`: the Potency entry in experiment [1] and in experiment [2] was “inactive” throughout.

Turning to `[O-]/[N+](=N\O)c1ccccc1`, the Potency result in experiment [1] and in experiment [2] was “inactive” in each case.

Turning to `Nc1ccc(Oc2ccc(Cl)cc2)cc1`, the Potency result in experiment [1] and in experiment [2] was “inactive” in each case.

Take `CC(O)c1ccccc1` (stereo not given): the Potency entry in experiment [1] and in experiment [2] was “inactive” throughout.

Take `CCOC(=O)[C@@H](C)Oc1ccc(Oc2nc3ccc(Cl)cc3o2)cc1`: the Potency result in experiment [1] and in experiment [2] was “inactive” throughout.

As to `CCOC(=O)CC(C)=O`, the Potency entry in experiment [1] and in experiment [2] was “inactive” each time.

On to `CCNC(=S)NCC`, for which the Potency result in experiment [1] and in experiment [2] was “inactive” each time.

In the case of `OC(CCN1CCCCC1)(c1ccccc1)C1CCCCC1` (stereo not given), the Potency entry in experiment [1] and in experiment [2] was “inactive” throughout.

The values above are taken from PubChem BioAssay (Tox21).
